Compounds with a hit are over-represented: about 19% of the library has one in this group of screens.
IL-1B inflam inh = qHTS for Inhibitors of Inflammasome Signaling: IL-1-beta AlphaLISA Primary Screen. activity change, % at 57.5 µM. THP-1 LPS/ATP IL-1B secretion, AlphaLISA, 16 h; stronger effect = lower value. actives 4.7% (n = 360,000). AID 743279, 2014; in the data active = activity change below about -50%; inconclusive = mostly about -30% to -49%
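Secreted IL-1B measured by AlphaLISA bead assay after 16 h compound exposure of THP-1 cells; compounds (final up to 57.5 uM) added 1 h before LPS (250 ng/mL) and ATP (1.25 mM) stimulation; lower signal means less secretion.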
TDP1 cell CPT = qHTS for Inhibitors of human tyrosyl-DNA phosphodiesterase 1 (TDP1): qHTS in cells in presence of CPT; Potency, µM (series often up to 46.2 µM), inactives show at the top dose activity change, negative = growth inhibition, actives largely listed as inhibitors; chicken DT40 Tdp1-/-;hTDP1 cells + 20 nM CPT, ATP luminescence, 48 h; actives 12% (n = 420,000); also: potency is read from the fitted curve at half-maximal effect; nearly all actives have a fitted effect of over 55% in size
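Chicken DT40 Tdp1-/- cells stably complemented with human TDP1 were seeded at 400 cells/well in medium containing 20 nM camptothecin, exposed to pin-transferred compounds, and grown at 37 °C for at least 48 hr. Viability was read as ATP luminescence.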
TDP1 cell noCPT = qHTS for Inhibitors of human tyrosyl-DNA phosphodiesterase 1 (TDP1): qHTS in cells in absence of CPT; AID 686978, 2013; Potency, µM (series often up to 46.2 µM), inactives show at the highest dose activity change, negative = growth inhibition, actives largely listed as inhibitors; actives 15% (n = 420,000); DT40 Tdp1-/- hTDP1 cells, no CPT, ATP luminescence, 48 h; also: potency is read from the fitted curve at half-maximal effect; nearly all actives have a fitted effect of over 55% in size
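Readout: luminescence from CellTiter-Glo after 30 min in the dark at RT. Cells: DT40 Tdp1-/- with stable hTDP1, 400/well. Exposure: compounds alone, ≥48 hr, 37 °C.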
HT1080NT lethal = qHTS for induction of synthetic lethality in tumor cells producing 2HG: qHTS for the HT-1080-NT fibrosarcoma cell line. HT-1080-NT fibrosarcoma viability, CellTiter-Glo ATP luminescence, 48 h. Potency, µM (series often up to 46.1 µM), inactives show at the top dose activity, negative = less viability, hits mostly cytotoxic. actives 1.6% (n = 360,000). AID 686970, 2013;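 also: NT is the 2HG producing partner of a matched IDH1 knockdown line; potency is read from the fitted curve at half-maximal effect; 0% = DMSO-treated cells and -100% = media-only wells without cells; nearly all actives have a fitted effect of over 55% in size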
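HT-1080-NT; 750 cells/well; 5% FBS RPMI; 48 h compound, 37 degrees C; CellTiter-Glo luminescence; curve fitting and curve-class assignment.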
HT1080 IDH1KD tx = qHTS for induction of synthetic lethality in tumor cells producing 2HG: qHTS for the HT-1080-IDH1KD cell line. HT-1080 IDH1 knockdown viability, ATP luminescence, 48 h. Potency, µM (series often up to 46.1 µM), for inactives: top-dose activity, negative = toxicity, most hits filed as cytotoxic. actives 2% (n = 360,000);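 also: potency is read from the fitted curve at half-maximal effect; 0% = DMSO wells and -100% = cell-free medium wells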
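IDH1KD HT-1080 cells, 750/well, RPMI + 5% FBS; compound pinned after 2 h settling; 48 h, 37 °C; CellTiter-Glo luminescence; % activity normalised to DMSO and no-cell wells; curves fitted, classed by r2 and efficacy.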
uPA generation = qHTS for Inhibitors of Cell Surface uPA Generation; AID 540303, 2011; actives 0.31% (n = 330,000); cell surface uPA generation assay, qHTS; Potency, µM (series often up to 38.3 µM), without a hit: at the highest dose activity change, negative = inhibition, hits mostly inhibitors; active = well fitted inhibition curve with a large enough effect; inconclusive = small, poorly fitted or top-dose-only effect; inactive = no such curve, though single readings can be large or run the other way; tested in mouse RAW 264.7 cells; also: potency is read from the fitted curve at half-maximal effect; nearly all actives have a fitted effect of over 55% in size
* hit, by the source's call; ? = inconclusive; . = not tested or not shown; [ ] = another dose, or the depositor's remark. Unless noted, calls follow the shape of the dose curve; as a rule, active = well fitted curve in the direction sought with a large enough effect; inconclusive = small, poorly fitted or top-dose-only effect, or another doubt; inactive = no such curve, though single readings can be large; an effect the other way counts as inactive or inconclusive. Unless noted, % is scaled to controls: 0 for no effect and ±100 for the full control effect.

SMILES | IL-1B inflam inh | TDP1 cell CPT | TDP1 cell noCPT | HT1080NT lethal | HT1080 IDH1KD tx | uPA generation
Cc1ccc(C)c(C(=O)Nc2cc(C)nn2-c2nc(C)cc(C)n2)c1 | -7.9 | 3.26µM* | 5.17µM* | -10.9% | -6.1% | .
Cc1cccc(N2CCN(C(=O)C(Cc3ccccc3)NC(N)=O)CC2)c1C (configuration not stated) | 14.9 | -29.1% | -19.2% | 25.0% | 11.3% | -1.8%
CC1CCN(S(=O)(=O)c2ccc3c(c2)c(=O)c(C(=O)N2CCN(c4cccc(Cl)c4)CC2)cn3C)CC1 | . | ? | -19.8% | . | . | .
CN(C)C(=O)c1cccc(-c2cccc(-c3nc(C(=O)NCc4ccccc4)cc4c3[C@@H](CCO)N(S(=O)C(C)(C)C)C4)c2)c1 (some centres not stated) | -55.2* | 18.4µM* | 14.6µM* | ? | ? | .
COCC(=O)N1CCC2(CCCN(c3ccncc3)C2)CC1 | . | -4.4% | 2.6% | . | . | .
COc1ccc(CC(=O)NCCC2=CCCCC2)cc1 | -24.4 | -17.4% | 2.1% | 4.3% | -4.7% | 1.0%
Cc1nn2c(C(F)(F)F)cc(-c3ccc(OC(C)C)cc3)nc2c1C#N | . | -15.4% | -25.8% | . | . | .
O=C(CN1C(=O)c2ccccc2Sc2ccc(C(=O)N3CCOCC3)cc21)Nc1ccc(Cl)cc1F | . | -10.6% | -0.7% | . | . | .
CCCCN(Cc1ccc(Cl)c(Cl)c1)c1ccc(Br)cn1 | . | -2.7% | ? | 8.5% | 20.0% | .
COc1cccc(/C=C/c2nc(C#N)c(N3CCN(C)CC3)o2)c1 | . | 23.1µM* | 23.1µM* | . | . | .
COc1ccc(C)cc1Nc1n[n+](-c2ccccc2)c(-c2c(Cl)cccc2Cl)s1 | -0.3 | 20.6µM* | 13µM* | ? | ? | ?
CNC(=S)N1CCc2cc(OC)c(OC)cc2C1 | -1.6 | 17.0% | -7.9% | 2.3% | 15.0% | -2.2%
CCOc1ccc(NC(=O)CN2C(=O)CSC2=O)cc1 | 16.7 | -9.0% | ? | -6.6% | -25.1% | -16.9%
[C-]#[N+]c1cc(-c2ccncc2)c(C)[nH]c1=O | . | 6.9%[92.5 µM] | 1.9%[92.5 µM] | . | . | .
COc1cccc(O)c1CN1CCCC(C(=O)c2cccc(C(F)(F)F)c2)C1 (configuration not stated) | -21.9 | 16.4µM* | 23.1µM* | -13.6% | ? | 3.5%
O=S(=O)(CC(CN1CCCCC1)N1CCCCC1)c1ccccc1 (configuration not stated) | -96.7* | 7.31µM* | 4.61µM* | ? | ? | 8.91µM*
O=C(CSc1nnc(-c2ccc(F)cc2)c2ccccc12)Nc1ccccc1 | -61.4* | ? | ? | -10.1% | -18.6% | 0.0%
Brc1ccc(-c2nn3c(-c4ccco4)nnc3s2)o1 | ? | -25.3% | -20.7% | 3.6% | -2.6% | .
COc1cc2oc(-c3ccc(O)cc3)cc(=O)c2c(OC)c1O | ? | ? | ? | -1.8% | -13.3% | 4.9%
COc1ccc(C2Nc3ccccc3C(=O)N2Cc2ccco2)cc1OC (configuration not stated) | . | 8.91µM* | 22.4µM* | . | . | .
Cc1ccccc1NC(=O)NC(N)=O | -0.9 | -3.2% | 7.1% | -3.2% | 0.9% | -12.3%
COc1ccc(OC)c(C=NNC(=O)NN=Cc2cc(OC)ccc2OC)c1 | -10.6 | ? | 25.9µM* | -4.0% | 1.7% | .
Cc1ccccc1CN1C(=O)CN(S(C)(=O)=O)CC1(C)C(=O)Nc1ccc2c(c1)OCCO2 (configuration not stated) | -0.2 | 8.7% | 10.6% | -0.9% | -3.3% | .
O=c1[nH]c(SCCc2ccccc2)nc2c1CCC2 | -5.4 | ? | 7.31µM* | 1.4% | 3.9% | .
NC(=S)N/N=C/c1ccc2cccc(OCc3ccccc3)c2n1 | -7.4 | ? | 29.1µM* | -18.2% | -9.5% | -0.3%
SMILES | IL-1B inflam inh | TDP1 cell CPT | TDP1 cell noCPT | HT1080NT lethal | HT1080 IDH1KD tx | uPA generation
CCCS(=O)(=O)N1CC(=O)N(c2ccc(Cl)cc2C)C(C)(C(=O)NC2CCCC2)C1 (configuration not stated) | . | -20.1% | -7.3% | . | . | .
O=C(Nc1ccc(S(=O)(=O)N2CCCC2)cc1)C1CC(=O)N(c2ccc(F)cc2)C1 (configuration not stated) | -9.1 | ? | ? | -8.7% | -5.0% | 0.5%
COc1ccccc1N1CCN(S(=O)(=O)c2cc(-c3cc(C)no3)ccc2C(C)C)CC1 | -5.3 | ? | ? | -8.1% | -0.2% | -1.8%
CCCCSCCCNC(=O)Nc1ccc(CC)cc1 | -74.6* | -0.6% | -37.0% | -0.2% | -5.7% | 8.0%
Nc1ccn([C@@H]2O[C@H](CO)[C@@H](O)C2O)c(=O)n1 (some centres not stated) | 63.0 | 0.0366µM* | 0.0411µM* | ? | ? | -86.7%
COc1ccc(C(CNC(=O)c2oc3ccc(F)cc3c2C)N2CCCCC2)cc1 (configuration not stated) | ? | ? | ? | -10.7% | -28.3% | -8.8%
OC(COc1ccccc1)CN1CCCCC1 (configuration not stated) | -6.4 | -6.8% | 5.2% | 20.3% | 5.1% | 2.2%
CCN(CC)CCN(C(=O)c1ccc2c(c1)CCCC2)c1nc2ccc(C)cc2s1 | -16.3 | ? | 23.1µM* | -15.4% | -21.5% | 12.4%
CC(=O)c1cccc(NC(=O)COc2ccccc2)c1 | -15.1 | ? | 7.5% | 5.5% | 1.9% | -7.3%
COc1ccc(NC(=O)N(C)C[C@H]2Oc3c(NC(=O)c4ccncc4)cccc3C(=O)N([C@H](C)CO)C[C@@H]2C)cc1 | -7.5 | 0.0231µM* | -0.6% | 24.0% | -4.1% | -3.4%
CCc1ccc(CN2CCCC(CCC(=O)N3CCN(c4ccccn4)CC3)C2)o1 (configuration not stated) | -10.8 | ? | 16.4µM* | 23.5% | -0.9% | 1.0%
Cc1sc2nc(C3CC3)nc(N3CCN(C(=O)c4ccc(Cl)cc4)CC3)c2c1C | -6.5 | ? | 18.4µM* | -16.9% | -24.0% | -9.9%
Cc1ccccc1OCCn1cc(C(=O)c2ccco2)c2ccccc21 | . | ? | 23.1µM* | . | . | .
